Bioassay records: PubChem, several laboratories
ATG4B inh: inhibitors of human ATG4B cysteine protease; Q9Y4P1; ATG4B cleavage of LC3-PLA2, NBD-HPC fluorescence, 1 h; inhibition, % at 8.33 µM; 0.51% of 340,000 active; AID 504462; in the data active means inhibition above about 40%
Target sequence (Q9Y4P1 whole entry, looked up): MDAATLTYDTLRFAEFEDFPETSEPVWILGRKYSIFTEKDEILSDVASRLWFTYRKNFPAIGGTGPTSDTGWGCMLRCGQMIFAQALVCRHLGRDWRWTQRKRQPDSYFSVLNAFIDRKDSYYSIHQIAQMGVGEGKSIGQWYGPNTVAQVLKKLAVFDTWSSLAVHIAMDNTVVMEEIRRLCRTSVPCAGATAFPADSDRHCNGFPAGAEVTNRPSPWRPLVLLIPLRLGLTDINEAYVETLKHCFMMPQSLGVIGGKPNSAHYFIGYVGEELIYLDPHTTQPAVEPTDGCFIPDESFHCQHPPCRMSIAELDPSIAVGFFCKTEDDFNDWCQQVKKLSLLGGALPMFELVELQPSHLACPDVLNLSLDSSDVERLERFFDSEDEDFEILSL
Yeast superoxide: caloric restriction mimetics inhibiting age-related superoxide in yeast. S. cerevisiae aged cells, superoxide DHE fluorescence; stronger effect = lower value. superoxide response (% of plate mean), % at 10 µM. 0.18% of 330,000 active;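 active means superoxide response under a set limit, about three screen SD below normal, cut at about 65% in these data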;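 further: yeast aged for seven days with compound at 30 °C before DHE staining; 100% = average MFI of all compound-treated wells on the plate with controls excluded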
Efflux pump inh: inhibitors of Candida antifungal efflux pumps expressed in yeast; AID 485275; inhibition, % at 10 µM; 0.44% of 330,000 active; S. cerevisiae Candida pump triplex, Nile Red efflux;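 active means plate passing quality check with inhibition over a set limit, or well fluorescence over plate mean plus 4 SD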;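 further: Nile Red retained in pooled yeast measured as flow cytometry median fluorescence; 0% = buffer negative control and 100% = Enniatin B positive control; higher means more Nile Red kept so more efflux inhibition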
GRK2 aptamer HTS: inhibitors of human GRK2 displacing RNA aptamer; P25098; inhibition of aptamer binding, % at 10 µM; 0.59% of 330,000 active; AID 488847; bead flow cytometry, FAM-aptamer displacement from GRK2;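 active means inhibition of aptamer binding above 40%, roughly 3 SD of noise, on plates passing a quality check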;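 further: median bead fluorescence of bound FAM aptamer so fluorescent compounds give negative values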
Yeast cmpd fluor: flagged as fluorescent in efflux inhibitor counter-screen. 4% of 1,700 active. shares compounds with Efflux pump inh. fluorescence ratio to DMSO, % at 10 µM. S. cerevisiae AD/pABC3, compound fluorescence, flow cytometry;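 active means fluorescence ratio to DMSO above its plate's cutoff, the plate mean ratio plus 5 SD, cut at about 210% in these data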;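 further: unstained yeast with no Nile Red so the signal is compound autofluorescence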
CaMdr1 efflux inh: blocks the Candida albicans Mdr1 efflux pump in yeast | 1% of 1,700 active | inhibition, % at 10 µM | AID 588518 | S. cerevisiae AD/CaMDR1, Nile Red efflux, flow cytometry | shares compounds with Efflux pump inh; in the data active means inhibition above about 26%;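 further: 0% = DMSO vehicle and 100% = reference inhibitor; higher means more Nile Red retained so more efflux inhibition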
Cdr2 pump inh: blocks the Candida albicans Cdr2 efflux pump in yeast; 4% of 1,700 active; Nile Red retention ratio vs DMSO, % at 10 µM; AID 588520; shares compounds with Efflux pump inh; S. cerevisiae AD/CaCDR2, Nile Red retention, flow cytometry; in the data active means Nile Red retention ratio vs DMSO above about 190%;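 further: higher ratio means more blocking of Cdr2 efflux of the dye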
Cdr1 pump inh: inhibitors of Candida albicans Cdr1 efflux pump; S. cerevisiae AD/CaCDR1, Nile Red efflux, flow cytometry; shares compounds with Efflux pump inh; 1% of 1,700 active; inhibition, % at 10 µM;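 active means inhibition above the screen-wide mean plus twice its standard deviation, cut at about 32% in these data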
An asterisk follows results filed as active; nt = not tested or not shown. Sampled rows, rich in hits. Any-hit rate of the full collection: about 1.6%.

SMILES	ATG4B inh	Yeast superoxide	Efflux pump inh	GRK2 aptamer HTS	Yeast cmpd fluor	CaMdr1 efflux inh	Cdr2 pump inh	Cdr1 pump inh
N/C(=N\OC(=O)Cc1ccccc1)c1ccccc1Cl	-8	94	0	4	91	0	105	0
Cc1ccccc1C(=O)N(C)c1ccccc1C(=O)NCc1ccccc1	1	94	-2	2	nt	nt	nt	nt
O=C(CC1Sc2ccccc2NC1=O)Nc1ccccc1[N+](=O)[O-] (configuration not stated)	3	109	18*	1	100	0	94	0
CCOC(=O)c1ccccc1NC(=O)C1CC(=O)N(C2CCCCC2)C1 (configuration not stated)	-1	101	6.2*	0	108	0	94	0
Cn1cnc2c1c(=O)n(Cc1ccccc1)c(=O)n2C	-17	109	0	2	nt	nt	nt	nt
COc1cccc(OC)c1C(=O)OCC(=O)NCCCc1ccccc1	-9	97	0	0	nt	nt	nt	nt
O=C1CC(N2CCN(c3ccc(F)cc3)CC2)C(=O)N1c1ccc2c(c1)OCO2 (configuration not stated)	-9	99	0	2	nt	nt	nt	nt
COc1ccc(-c2ccc(-c3noc(-c4ccccc4OC)n3)c(OC)n2)cc1	5	92	0.5*	0	99	0	116	0
N#C/C(=C\c1ccco1)C(=O)Nc1cccc2ncccc12	-1	82	0	1	95	0	105	0
CCOc1cccc(/C=C/c2ccc3cccc(O)c3n2)c1O	-3	121	0	13	nt	nt	nt	nt
N#Cc1c(-c2ccccc2)cc(-c2cccs2)nc1SCC(=O)O	17	100	1.3*	0	114	0	87	0
COC(=O)c1ccc(CN2CCC(Oc3cccc(C(=O)N4CCCC4)c3)CC2)cc1	-4	109	5.3*	2	116	0	117	0
COCCn1c(SCc2cccc([N+](=O)[O-])c2)nc2ccccc2c1=O	-1	97	0	0	nt	nt	nt	nt
CN1CCN(Cc2cc(Cl)c3cccnc3c2OC(=O)c2cccs2)CC1	-1	105	11*	0	97	0	98	0
Cc1ccc(CNC(=O)c2cc(-c3ccccc3)nn2CC2CC(c3cccnc3)=NO2)cc1 (configuration not stated)	0	108	0.8*	0	102	0	106	0
OC(c1cc(C(F)(F)F)nc2c(C(F)(F)F)cccc12)C1CCCCN1 (configuration not stated)	1	99	0	0	nt	nt	nt	nt
O=C(Cn1c2ccccc2c(=O)c2ccccc21)Nc1ccccc1F	2	88	17*	1	98	0	103	0
Cc1ccc2c(c1)C(=O)N1[C@H]3c4cc(Cl)ccc4OC[C@@H]3[C@H](c3ccccc3)[C@]1(C)C(=O)N2	-3	94	0	3	100	0	99	0
O=C1c2cc(Cl)ccc2OC2(CCNCC2)C12CC(c1ccccc1)=NO2 (configuration not stated)	0	96	0	0	91	0	95	0
Cc1ccc(CSC2=Nc3ccccc3C3=NC(CC(=O)NCc4ccco4)C(=O)N23)cc1 (configuration not stated)	-12	100	0.6*	5	99	0	114	0
CN(CCC#N)C(=O)COC(=O)c1ccc2c(c1)C(=O)N(C1CCCCC1)C2=O	-6	104	6.2*	3	106	0	106	0
Cc1c(Cc2ccccc2)sc(/N=C/c2ccc3ccccc3c2)c1C(N)=O	4	109	0	8	nt	nt	nt	nt
O=C(CSc1ccc(Br)cc1)N1CCN(S(=O)(=O)c2ccccc2)CC1	-14	98	2.0*	10	104	0	105	0
COc1ccc(OCCN2C(=O)NC3(CCc4ccccc4C3)C2=O)cc1 (configuration not stated)	-1	109	0	2	nt	nt	nt	nt
CCC(C)C(NC(=O)c1ccccc1)C(=O)Nc1ccc(S(=O)(=O)Nc2cc(C)nc(C)n2)cc1 (configuration not stated)	0	103	0	0	nt	nt	nt	nt
SMILES	ATG4B inh	Yeast superoxide	Efflux pump inh	GRK2 aptamer HTS	Yeast cmpd fluor	CaMdr1 efflux inh	Cdr2 pump inh	Cdr1 pump inh
CC(CNC(=O)c1ccc(C(C)(C)C)cc1)CN(C)C (configuration not stated)	-2	103	2.0*	0	100	0	96	0
Cc1ccc(CN2CCCN(Cc3c(F)cccc3Cl)S2(=O)=O)cc1	26	96	0	1	nt	nt	nt	nt
CCN1/C(=C\C(=S)Nc2ccccc2)Sc2ccccc21	-3	92	0	16	nt	nt	nt	nt
CCCNC(=O)COc1coc(CN2CCN(c3ccc(F)cc3)CC2)cc1=O	-4	84	0	2	nt	nt	nt	nt
COc1ccc(C2=NO[C@@](CC(=O)O)(C(=O)Nc3ccc4c(c3)OCCO4)C2)cc1	2	117	0	1	nt	nt	nt	nt
COc1ccc(-n2c(N)c(C(=O)Nc3c(C)n(C)n(-c4ccccc4)c3=O)c3nc4ccccc4nc32)cc1	0	117	0.8*	0	110	0	108	0
COc1ccc(NS(=O)(=O)c2c(C)cc(C)cc2C)cc1	-9	100	0	1	nt	nt	nt	nt
Cc1ccc(C(=O)c2nc(C(=O)NCCO)nc3ccccc23)cc1	4	110	0	3	nt	nt	nt	nt
O=Cc1c(C(=O)O)n(CC(=O)O)c2ccccc12	5	85	0	0	nt	nt	nt	nt
O=C(Cc1cccs1)Nc1cccc(C(=O)Nc2ccc(C(=O)O)cc2)c1	-4	86	0	0	nt	nt	nt	nt
Cn1ccnc1SCC(=O)c1cccc(C(F)(F)F)c1	-8	81	0	4	nt	nt	nt	nt
CCNC(=O)c1cc2c(=O)n3cccc(C)c3nc2n(Cc2ccc(C)cc2)c1=N	-4	118	0	1	nt	nt	nt	nt
O=C(NC(=S)Nc1ccc2[nH]c(=O)[nH]c2c1)c1ccccc1Cl	9	94	6.2*	7	92	0	105	0
Cc1cccc(-n2c(=O)[nH]c3c(C(N)=O)nc(-c4ccccc4Cl)nc32)c1	-4	107	0	2	nt	nt	nt	nt
COC(=O)c1cc(C)sc1NC(=O)CN1CCN(C(=O)C2CCCO2)CC1 (configuration not stated)	-1	90	-3	11	nt	nt	nt	nt
COc1cc(OC)cc(C(=O)N[C@H](C(=O)OCC(=O)Nc2ccc3c(c2)OCO3)C(C)C)c1	1	86	0	0	nt	nt	nt	nt
CC1CCN(Cc2c(C(=O)N/N=C/c3ccc(OC(C)C)cc3)nnn2-c2nonc2N)CC1	0	124	0.4*	1	111	0	108	0
O=C(NCCc1ccccc1C(F)(F)F)C1CCC(=O)N(CCCN2CCCC2=O)C1 (configuration not stated)	4	94	0	1	nt	nt	nt	nt
COc1ccc(NC(=O)c2ccc([N+](=O)[O-])cc2[N+](=O)[O-])c(OC)c1	-4	101	0	2	nt	nt	nt	nt
